Experimental data: PubChem BioAssay AID1851 (National Center for Advancing Translational Sciences (NCATS), 2009)
About 5,100 (32%) of roughly 16,000 compounds were called active. Another 25% or so got no clear call; they are omitted. The list shows a part of the results. Values without a mark were called inactive. Calls come from the whole dose curve; as a rule, active = well fitted curve in the direction sought with a large enough effect; inconclusive = small, poorly fitted or top-dose-only effect, or effect the other way; inactive = no such curve, though single readings can be large or run the other way.

What follows are molecules tested against Cytochrome P450 3A4 (Homo sapiens) (UniProt P08684) (assay: Cytochrome panel assay with activity outcomes). Settings: recombinant CYP, pro-luciferin dealkylation, luminescence, p450-cyp3a4; series mostly up to 57.1 µM; activity, negative = inhibition: at the top concentration.
% is set by controls: 0 for no effect and ±100 for the full control effect.

Sequence of Cytochrome P450 3A4 (Homo sapiens) (P08684 whole entry, looked up): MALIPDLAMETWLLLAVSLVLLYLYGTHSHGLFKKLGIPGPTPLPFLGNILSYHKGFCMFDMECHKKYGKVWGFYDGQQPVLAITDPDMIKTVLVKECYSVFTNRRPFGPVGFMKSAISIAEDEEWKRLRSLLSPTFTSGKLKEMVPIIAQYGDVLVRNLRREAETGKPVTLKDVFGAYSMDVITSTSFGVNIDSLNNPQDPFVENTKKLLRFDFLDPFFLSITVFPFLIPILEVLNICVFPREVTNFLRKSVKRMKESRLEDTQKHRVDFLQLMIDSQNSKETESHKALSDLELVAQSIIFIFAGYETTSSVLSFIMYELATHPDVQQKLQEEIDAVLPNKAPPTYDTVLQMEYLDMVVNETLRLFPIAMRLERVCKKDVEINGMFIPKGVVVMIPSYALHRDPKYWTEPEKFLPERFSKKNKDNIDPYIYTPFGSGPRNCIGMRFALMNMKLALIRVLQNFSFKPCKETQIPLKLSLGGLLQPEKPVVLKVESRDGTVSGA

Row | SMILES | activity, negative = inhibition | AC50
1 | COCCNc1ncnc2ccc(-c3ccccc3OC)cc12 |  | 15.8 µM (active)
2 | O=C(c1ccc([N+](=O)[O-])cc1)n1nc(-c2ccccc2)nc1NCc1ccccc1 | 13.6% [at 2.29 µM] | 
3 | Nc1ncnc2c1ncn2CCCCC(=O)O | -8.48% [at 11.4 µM] | 
4 | Cc1[nH]nc2nc(SCC(=O)NCC3CCCO3)n(-c3ccc(Br)cc3)c(=N)c12 (stereo not given) |  | 11.2 µM (active)
5 | CS(=O)(=O)N1CCC2(CC1)CN(C(=O)Nc1ccccc1)C2 | -13% | 
6 | CCCCNN | -7.03% [at 11.4 µM] | 
7 | Nc1nnc(CC(=O)N/N=C/c2cccc([N+](=O)[O-])c2)s1 |  | 28.2 µM (active)
8 | C=CCn1c(C(C)NC(=O)c2ccccc2)n[nH]c1=S (stereo not given) | -3.87% [at 11.4 µM] | 
9 | c1ccc2[nH]c(NC3=NCCC3)nc2c1 | 8.35% | 
10 | CN(/C=C/C(=O)C(F)(F)F)Cc1ccccc1 | 7.08% | 
11 | COC(=O)c1sccc1NC(=O)CSc1cc(Cl)ccc1Cl |  | 22.4 µM (active)
12 | C=C(C)[C@@H]1CC=C(C(=O)O)CC1 | 3.9% | 
13 | Nc1nc(SCCc2ccccc2)c2[nH]cnc2n1 |  | 2.51 µM (active)
14 | CC[N+](C)(C)c1cccc(O)c1 | -3.37% | 
15 | COC(=O)[C@@H]1O[C@@H](SCCN)[C@@H](O)[C@H](O)[C@H]1O | -3.54% [at 11.4 µM] | 
16 | O=C(Cn1nnc2ccccc21)N1CCCCC1 | -1.52% | 
17 | CCn1c(C)[n+](CCCS(=O)(=O)[O-])c2cc(Cl)c(Cl)cc21 | 3.69% | 
18 | O=C(Cn1ccnc1[N+](=O)[O-])NCCO | -11.3% [at 25.6 µM] | 
19 | O=C1CSC(c2ccccc2F)N1c1cc(Cl)ccc1O (stereo not given) |  | 25.1 µM (active)
20 | CC(=O)Nc1ccc(NC(=O)C2CCN(S(=O)(=O)c3cccc4nonc34)CC2)cc1 | -29.4% | 
21 | COc1ccc(OC)c2[nH]c(=O)c(CCNC(=O)c3ccc(S(=O)(=O)N4CCCC4)cc3)cc12 |  | 15.8 µM (active)
22 | O=C(CSc1nnc(CNc2ccc(F)cc2)o1)OC1CCCCC1 |  | 28.2 µM (active)
23 | COc1ccc2[nH]cc(CCNc3ncnc4ccc(-c5ccccc5C#N)cc34)c2c1 |  | 2 µM (active)
24 | Cc1ncn(-c2ccccc2O)c1C | -10.7% [at 11.4 µM] | 

Row | SMILES | activity, negative = inhibition | AC50
25 | NC(N)=NC(=O)c1nc(Cl)c(N2CCCCCC2)nc1N | -23.3% | 
26 | Clc1ccc(C2=C3CCCCn4c(-c5ccccc5)c[n+](c43)C2)cc1 | -17% | 
27 | COc1cc(C2C(C#N)=C(N)N(Nc3ccccc3)C3=C2C(=O)CC(C)(C)C3)ccc1OCc1cccc(F)c1 (stereo not given) |  | 2.51 µM (active)
28 | c1cn(-c2ccnc(-c3ccc4c(c3)OCO4)n2)cn1 |  | 0.631 µM (active)
29 | C[C@@H]1NCC[C@H](CC(=O)O)[C@H]1CC(=O)O | 0.412% [at 11.4 µM] | 
30 | Cn1c(=O)c(-c2cccc(Cl)c2)nc2cncnc21 | -21.6% | 
31 | O=S(=O)(c1ccccc1)N1CCC2(CCCN(C(c3ccccc3)c3ccccc3)C2)CC1 |  | 2 µM (active)
32 | O=S(=O)(O)c1ccc2cc(N=Nc3cc(S(=O)(=O)O)c4cccnc4c3O)ccc2c1 | -6.99% [at 11.4 µM] | 
33 | O=c1c(-c2ccccc2)nc2cnc(Oc3cccc(Cl)c3)nc2n1C1CC1 | 6.74% | 
34 | CCCOC(=O)c1c(-c2ccccc2)nc(CC)c(C(=O)SCC)c1CCC |  | 10 µM (active)
35 | CC(=O)N1CCN(c2ccccc2NC(=O)COc2ccc(Br)cc2)CC1 |  | 4.47 µM (active)
36 | O=C(Cc1ccccc1)NC(NCCc1ccccc1)C(Cl)(Cl)Cl (stereo not given) |  | 14.1 µM (active)
37 | CC(C)C(=O)NC(=S)Nc1ccccc1C(=O)Nc1ccccc1 | 11.2% [at 2.29 µM] | 
38 | c1nc(NC2CCNCC2)c2cc(-c3ccoc3)ccc2n1 | -15.6% | 
39 | CC(C)(C)COS(=O)OCC(C)(C)C | -4.89% [at 11.4 µM] | 
40 | COc1ccc2sc3ccccc3c(=O)c2c1OC |  | 17.8 µM (active)
41 | COc1cc(/C=C\C(=O)N2CCC=CC2=O)cc(OC)c1OC | -8.08% [at 25.6 µM] | 
42 | COc1ccc(/C=C2\SC(=O)N(CCNC(=O)C3CC(=O)N(c4ccccc4)C3)C2=O)cc1 (stereo not given) |  | 2.82 µM (active)
43 | O=C(NC1CCCCC1)C(c1cccs1)N(Cc1cccs1)C(=O)c1ccco1 (stereo not given) |  | 3.16 µM (active)
44 | O=C(O)c1cc(N=Nc2ccc([N+](=O)[O-])cc2)ccc1O | -6.97% [at 11.4 µM] | 
45 | O=C(Nc1nnc(-c2ccc(Cl)cc2)o1)Nc1ccccc1Cl | -3.31% [at 2.29 µM] | 
46 | CC(C)NC(=O)N1CCCC2(CCN(C(=O)c3cc(C(F)(F)F)cc(C(F)(F)F)c3)CC2)C1 |  | 25.1 µM (active)
47 | CCn1c(SCc2ccc(Cl)cc2Cl)nc2nc3c(cc2c1=O)CCCC3 |  | 8.91 µM (active)
48 | Nc1nc(SC/C=C\c2ccccc2)c2[nH]cnc2n1 |  | 2.51 µM (active)

Row | SMILES | activity, negative = inhibition | AC50
49 | COc1cc2c(C(=O)N3CCN(C)CC3)c(C)n(-c3ccccc3)c2cc1Br |  | 1.12 µM (active)
50 | Cc1ccc(O)c(C(=O)c2cc(C#N)c(=O)n(-c3c(C)n(C)n(-c4ccccc4)c3=O)c2)c1 |  | 5.62 µM (active)
51 | O=c1[nH]c2[nH]c(=S)[nH]c(=S)c2[nH]1 | -17.9% [at 11.4 µM] | 
52 | CC1(C)CCC=[N+]1[O-] | 16.1% | 
53 | O=C(Nc1ccccc1)N1CCOCC1 | -4.6% | 
54 | NCCSS(=O)(=O)CCN | 5.43% [at 11.4 µM] | 
55 | CCOC(=O)c1[nH]c2cc(OC)c(OC)cc2c1NC(=O)c1ccc2c(c1)OCO2 |  | 7.94 µM (active)
56 | O=C(Cc1ccc(Br)cc1)OCC(=O)c1ccc2c(c1)OCCO2 | -3.84% [at 2.29 µM] | 
57 | O=C(CSc1nc2ccccc2s1)Nc1nccs1 |  | 10 µM (active)
58 | Nc1nc(N)c(CCCCc2ccccc2)c(N)n1 | 5.2% [at 11.4 µM] | 
59 | Cc1cccc(C)c1NC(=O)CCN1C(=O)C2C3CCC(C3)C2C1=O (stereo not given) | 0.821% [at 2.29 µM] | 
60 | Cc1ccc(S(=O)(=O)NCC(=O)N(CC(=O)NCc2ccco2)Cc2cccs2)cc1 |  | 4.47 µM (active)
61 | COc1ccc(-c2cc(C(F)(F)F)n3nc(C(=O)N4CCCCC4)cc3n2)cc1 |  | 14.1 µM (active)
62 | O=C1c2cccc3cccc(c23)C(=O)N1CC1CCN(CC(O)COc2ccc3ccccc3c2)CC1 (stereo not given) |  | 7.94 µM (active)
63 | C=CC(=O)NC(C)(C)Cc1ccccc1 |  | 15.8 µM (active)
64 | CC(C)(C)c1ccc(C(=O)N2CCC(C(=O)NCCC3=CCCCC3)CC2)cc1 | -5.78% [at 2.29 µM] | 
65 | COc1ccc2c(c1OC)C(=O)OC2Nc1ncccc1C (stereo not given) | -2.44% [at 2.29 µM] | 
66 | CCCc1c(OCCCOc2ccc(OCC(=O)O)cc2)ccc(C(C)=O)c1O | -20.2% | 
67 | CCOC(=O)C1C(=O)NC(C)C1c1ccccc1 (stereo not given) | 1.56% [at 2.29 µM] | 
68 | Cc1nnc(C)n1/N=C/c1cccs1 | -16.5% | 
69 | O=C(COc1ccc(/C=N/NC(=O)c2ccccc2)cc1)Nc1ccc([N+](=O)[O-])cc1 | 10.2% | 
70 | CCOC(=O)CSC1=NC(=O)/C(=C\c2ccc(Cl)cc2)S1 | 11.4% | 
71 | O=S(=O)(O)c1ccc(N=Nc2ccc3c(S(=O)(=O)O)cccc3c2O)c2ccccc12 | -9.88% [at 11.4 µM] | 
72 | NS(=O)(=O)c1ccc(N=Nc2c[nH]c(=O)c(O)c2)cc1 | -19.5% [at 11.4 µM] | 

Row | SMILES | activity, negative = inhibition | AC50
73 | CCOc1ccc(CC(=O)Nc2sc(Cc3ccccc3)c(C)c2C(N)=O)cc1OCC |  | 20 µM (active)
74 | Cc1nn(-c2ccc(F)cc2)c(Cl)c1/C=C(\CCC(=O)O)c1nc2ccccc2s1 | 21.6% | 
75 | O=C1CCCC2=C1C(c1ccc(OS(=O)(=O)c3ccc(Cl)cc3)cc1)C1=C(CCCC1=O)O2 |  | 2.24 µM (active)
76 | COCCn1c(=O)c(-c2cn(C)c3ccccc23)nc2cnc(N3CCNCC3)nc21 |  | 25.1 µM (active)
77 | COc1ccc2[nH]cc(CCNc3ccnc(-c4ccccc4Cl)n3)c2c1 |  | 2 µM (active)
78 | O=C1c2c(O)cc(O)cc2O[C@@H](c2ccc(O)c(O)c2)[C@H]1O |  | 10 µM (active)
79 | N#Cc1ccccc1/C=N/Nc1nc(-c2ccccc2)c2cc(Cl)ccc2n1 |  | 6.31 µM (active)
80 | COc1c(Cl)cc(Cl)cc1CNCCNCC(C)O (stereo not given) | 15.3% | 
81 | COc1ccc(C2CC(=O)c3cnc(Nc4cc(C)cc(C)c4)nc3C2)cc1 (stereo not given) |  | 4.47 µM (active)
82 | CN1CCN(c2ncncc2-c2ccoc2)CC1 |  | 7.94 µM (active)
83 | COc1ccc(-c2nc3cnc(OC)nc3n(Cc3cccc(OC)c3)c2=O)cc1 |  | 2.51 µM (active)
84 | COc1ccc(/C=N/NC(=O)c2sccc2OCc2ccc(F)cc2)cc1OC | -9.08% [at 2.29 µM] | 
85 | Cc1ccc(NS(=O)(=O)c2cc(C(=O)N3CCc4ccccc4C3)ccc2Cl)cc1 |  | 1.26 µM (active)
86 | N#Cc1cccc(-c2nc3cnc(N4CCOCC4)nc3n(C[C@H]3CCCO3)c2=O)c1 | -0.471% | 
87 | CN1CCN(S(=O)(=O)c2ccc3[nH]cc(C(=O)O)c(=O)c3c2)CC1 | -5.58% | 
88 | COc1ccc2c(c1[N+](=O)[O-])CCC/C2=N/OC(=O)c1cccc2ccccc12 | 0.913% [at 2.29 µM] | 
89 | COc1c(/C=N/Nc2ccc([N+](=O)[O-])cc2[N+](=O)[O-])c(C)nn1-c1ccccc1 |  | inactive
90 | CN(C)C(=O)c1ccc(-c2cncnc2N2CCNCC2)cc1 | -25.5% | 
91 | CCCS(=O)(=O)N1CCCC(C(=O)NCCN2CCC(Cc3ccccc3)CC2)C1 (stereo not given) | -15.8% | 
92 | CCOc1c2ccc(C(=O)NCCc3cccs3)cc2nn1CC | -0.473% [at 2.29 µM] | 
93 | COc1ncc2nc(-c3cn(C)c4ccccc34)c(=O)n(C)c2n1 |  | 5.01 µM (active)
94 | C[C@@H](CCCCC(=O)Nc1ccc(C(F)(F)F)cc1)NCCc1cnc[nH]1 |  | 5.01 µM (active)
95 | COCC(=O)N1CCC2(CC1)CN(Cc1cc(C(F)(F)F)cc(C(F)(F)F)c1)C2 | -17% | 
